Experimental findings from PubChem BioAssay (Tox21) are described below.

Values without a mark were called inactive. Inconclusive results are not listed. Activity calls are given as the source filed them. Unless noted, calls follow the shape of the dose curve; as a rule, active = well fitted curve in the direction sought with a large enough effect in the repeat runs; inconclusive = weak or mixed curves; inactive = no such curve, though single readings can be large; an effect the other way counts as inactive or inconclusive.

The nature of experiment [1]: qHTS assay to identify small molecule antagonists of the estrogen related receptor (ERR) signaling pathway from Tox21 library - cell viability counter screen (AID 1224834). Also: nearly all actives have a fitted effect of over 30% in size. The procedure, abridged: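 Viability readout (CellTiter-Fluor fluorescence, 30 min at 37 C) multiplexed with the ERR assay; cells treated 17.5 h at 37 C with compounds delivered in DMSO.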
A general note: qHTS replaces the single test concentration by a dilution series.

Experiment [2] has as its target Luciferin 4-monooxygenase (Photinus pyralis) (UniProt P08659). Nature of the experiment: qHTS assay to identify small molecule inhibitors of firefly luciferase (AID 1224835). Also: nearly all actives have a fitted effect of over 25% in size. Also: potency is read from the fitted curve at half-maximal effect. The procedure, abridged: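 Quantitative HTS format; KM concentrations of both substrates. Purified P. pyralis FLuc activity quantified from luminescence images.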
A short description of experiment [3]: qHTS assay to identify small molecule agonists of the constitutive androstane receptor (CAR) signaling pathway - cell viability counter screen (AID 1224836). Also: nearly all actives have a fitted effect of over 45% in size. The procedure, abridged:
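Multiplexed viability check: HepG2-CYP2B6-hCAR cells, 15-point compound dosing, 0.75 uM PK11195 final, 23 h at 37 C, CellTiter-Fluor fluorescence.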

Experiment [4] in a line: qHTS assay to identify small molecule antagonists of the constitutive androstane receptor (CAR) signaling pathway - cell viability counter screen (AID 1224837). Also: nearly all actives have a fitted effect of over 45% in size. The essentials:
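Fluorescence from CellTiter-Fluor served as the viability signal. Human hepatoma HepG2 cells stably bearing hCAR and CYP2B6-2.2kb received compound plus CITCO (50 nM final) for 23 hr.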

Experiment [5] can be described thus: qHTS assay to identify small molecule antagonists of the estrogen related receptor signaling pathway with the pleiotropic PPARgamma coactivator (PGC) from Tox21 10K library - cell viability counter screen (AID 1224840; active = well fitted cell-killing curve with a large enough effect in the repeat runs, not every such curve was filed as active; also: nearly all actives have a fitted effect of over 40% in size). The procedure, abridged:
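Compounds in DMSO, alongside positive and negative controls, were pinned onto PGC/ERR cells (2,000 per well). Exposure lasted 17.5 hours at 37 C, followed by a 30-minute CellTiter-Fluor incubation and fluorescence reading.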

Experiment [6] has as its target Thyrotropin receptor (Homo sapiens) (UniProt P16473). Nature of the experiment: qHTS assay to identify small molecule agonists of the thyroid stimulating hormone receptor (TSHR) signaling pathway (AID 1224843; calls by dose curve; also: nearly all actives have a fitted effect of over 45% in size). The procedure, abridged: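 TSHR-expressing HEK293 cells (800 per well) were exposed to compounds for 30 min at room temperature. cAMP was then detected by HTRF competition with cAMP-d2 and anti-cAMP cryptate, read after 1 h at room temperature. Fifteen concentrations, triplicate.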

Experiment [7] in a line: qHTS assay to identify small molecule agonists of the hypoxia (HIF-1) signaling pathway - cell viability counter screen (AID 1224844; calls by dose curve; also: nearly all actives have a fitted effect of over 50% in size). The procedure, abridged:
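Luminescent ATP content (CellTiter-Glo, 30 min, room temperature) served as the viability measure in HRE-bla ME-180 cells exposed to compounds for 17 hrs in low-serum medium (0.5% dialyzed FBS).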

Experiment [8] can be described thus: qHTS assay to identify small molecule agonists of H2AX (AID 1224845; active = well fitted activation curve with a large enough effect in the signal ratio in the repeat runs, not every such curve was filed as active; the % refers to the signal ratio; also: potency is read from the fitted curve at half-maximal effect). The essentials:
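Wild-type CHO-K1 cells plated overnight, then exposed 3 hr at 37C to compounds at 15 concentrations (0.76% DMSO). Lysed, then HTRF anti-pH2AX(S139)-cryptate/anti-H2AX-d2 detection after 24 hr at room temperature; emissions 665 and 620 nm.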

The nature of experiment [9]: qHTS assay to identify small molecule agonists of the hypoxia (HIF-1) signaling pathway (AID 1224846; active = well fitted activation curve with a large enough effect in the signal ratio in the repeat runs, not every such curve was filed as active; the % refers to the signal ratio). The essentials: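 Measured by blue/green FRET after loading CCF4-AM: beta-lactamase expressed from a hypoxia response element in ME-180 cells. Test agents were delivered in DMSO and left 17 hrs; cells had been plated 5 hrs earlier in low-serum (0.5% dialyzed FBS) medium.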

A short description of experiment [10]: qHTS assay to identify small molecule agonists of H2AX - cell viability counter screen (AID 1224847; calls by dose curve; also: top concentration of the series differs between compounds; nearly all actives have a fitted effect of over 30% in size). The procedure, abridged:
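After overnight plating of 1000 CHO-K1 cells per well, a 15-concentration compound series was applied for 3 hr at 37C. Luminescence from CellTiter-Glo, read following 30 min at room temperature, reflected cell viability.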

Experiment [11] can be described thus: qHTS RealTime-Glo MT Cell Viability Assay in HepG2 cells - 24 hour (AID 1224867). Also: nearly all actives have a fitted effect of over 50% in size. The essentials: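 HepG2 cells (600/well) were dispensed with RealTime-Glo reagents, incubated 5 h at 37 °C, then treated with compounds in DMSO for up to 40 h. Nonlytic NanoLuc luminescence reflecting viable cells was read at each stated time point.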
The nature of experiment [12]: qHTS RealTime-Glo MT Cell Viability Assay in HEK293 cells - 32 hour (AID 1224868). Also: nearly all actives have a fitted effect of over 50% in size. Also: potency is read from the fitted curve at half-maximal effect. The essentials:
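HEK293 cells seeded with NanoLuc/prosubstrate reagent, rested 5 h at 37 C, then dosed and kept at 37 C up to 40 h. Nonlytic real-time luminescence from viable cells read at 0, 8, 16, 24, 32 and 40 h.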

A short description of experiment [13]: A CellTox Green Cytotoxicity Assay to monitor cytotoxicity in HEK293 cells - 0 hour (AID 1224869). Also: nearly all actives have a fitted effect of over 50% in size. The essentials:
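Each value comes from one timepoint of a single continuous run in which HEK293 cells with CellTox Green were exposed to compound for up to 40 h at 37 C, dye fluorescence rising with cell death.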

The nature of experiment [14]: qHTS RealTime-Glo MT Cell Viability Assay in HepG2 cells - 40 hour (AID 1224870). Also: nearly all actives have a fitted effect of over 50% in size. The essentials: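 HepG2 cells mixed with RealTime-Glo MT reagents (NanoLuc plus cell-permeant prosubstrate) were seeded at 600 cells/well, incubated 5 h at 37 C/5% CO2, then pinned with compounds in DMSO; nonlytic luminescence tracked viability during 40 h treatment.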
A short description of experiment [15]: qHTS assay to identify small molecule antagonists of the estrogen related receptor signaling pathway with the pleiotropic PPARgamma coactivator (PGC) from Tox21 10K library (AID 1224841; call rule not given here). The procedure, abridged:
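Compound exposure ran 18 hours at 37 C in PGC/ERR cells (2,000/well) that had first rested 6 hours in a 37 C/5% CO2 incubator. Luciferase activity was then detected with One-Glo after a 30-minute room-temperature step.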

The nature of experiment [16]: qHTS assay to identify small molecule agonists of the estrogen related receptor signaling pathway with the pleiotropic PPARgamma coactivator (PGC) from Tox21 10K library (AID 1224842). Also: nearly all actives have a fitted effect of over 15% in size. The procedure, abridged:
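PGC/ERR reporter cells (NTP line) were seeded 2,000 per well, rested 6 h at 37 C/5% CO2, then pin-dosed with compounds in DMSO for 18 h at 37 C; luciferase read by One-Glo luminescence after 30 min at room temperature.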

Experiment [17] in a line: qHTS assay to identify small molecule antagonists of the estrogen related receptor (ERR) signaling pathway from Tox21 library (AID 1224848). Also: nearly all actives have a fitted effect of over 50% in size. The essentials: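 Cells: ERR line, 2,000/well; 6 h preincubation 37 C/5% CO2. Cpd in DMSO via pin tool; 18 h, 37 C. ONE-Glo, 30 min RT, luminescence.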
Experiment [18] can be described thus: qHTS assay to identify small molecule agonists of the estrogen related receptor (ERR) signaling pathway from Tox21 library (AID 1224849; calls by dose curve; also: nearly all actives have a fitted effect of over 15% in size). The settings on record: ERR reporter cell line, ONE-Glo luciferase, 18 h; at 92.4 µM (top of the series) unless noted. The essentials: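 We plated ERR reporter cells, waited 6 h, added compounds in DMSO by pin tool and incubated them 18 h at 37 C. ONE-Glo was then added and luminescence read after 30 min.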
% is scaled to controls: 0 for no effect and ±100 for the full control effect.

Chain of Thyrotropin receptor (Homo sapiens) (P16473 whole entry, looked up): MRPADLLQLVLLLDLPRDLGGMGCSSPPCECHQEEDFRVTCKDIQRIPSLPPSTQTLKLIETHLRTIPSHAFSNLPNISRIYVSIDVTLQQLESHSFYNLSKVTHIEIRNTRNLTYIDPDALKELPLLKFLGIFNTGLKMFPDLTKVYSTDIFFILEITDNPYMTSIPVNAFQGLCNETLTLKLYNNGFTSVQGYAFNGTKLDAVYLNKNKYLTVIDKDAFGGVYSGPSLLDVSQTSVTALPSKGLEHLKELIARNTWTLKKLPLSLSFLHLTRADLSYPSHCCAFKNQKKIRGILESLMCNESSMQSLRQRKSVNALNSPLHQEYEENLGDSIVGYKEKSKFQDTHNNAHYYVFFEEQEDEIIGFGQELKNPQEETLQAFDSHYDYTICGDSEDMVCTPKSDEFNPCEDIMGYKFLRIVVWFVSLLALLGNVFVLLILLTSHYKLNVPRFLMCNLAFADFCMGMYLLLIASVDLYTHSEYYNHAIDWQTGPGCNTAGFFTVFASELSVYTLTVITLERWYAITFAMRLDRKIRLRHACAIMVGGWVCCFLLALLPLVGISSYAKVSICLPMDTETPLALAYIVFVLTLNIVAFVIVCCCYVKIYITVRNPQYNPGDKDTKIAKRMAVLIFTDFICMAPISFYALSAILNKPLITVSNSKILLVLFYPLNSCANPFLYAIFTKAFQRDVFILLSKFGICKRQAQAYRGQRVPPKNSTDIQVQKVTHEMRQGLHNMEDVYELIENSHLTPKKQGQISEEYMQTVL
Chain of Luciferin 4-monooxygenase (Photinus pyralis) (P08659 whole entry, looked up): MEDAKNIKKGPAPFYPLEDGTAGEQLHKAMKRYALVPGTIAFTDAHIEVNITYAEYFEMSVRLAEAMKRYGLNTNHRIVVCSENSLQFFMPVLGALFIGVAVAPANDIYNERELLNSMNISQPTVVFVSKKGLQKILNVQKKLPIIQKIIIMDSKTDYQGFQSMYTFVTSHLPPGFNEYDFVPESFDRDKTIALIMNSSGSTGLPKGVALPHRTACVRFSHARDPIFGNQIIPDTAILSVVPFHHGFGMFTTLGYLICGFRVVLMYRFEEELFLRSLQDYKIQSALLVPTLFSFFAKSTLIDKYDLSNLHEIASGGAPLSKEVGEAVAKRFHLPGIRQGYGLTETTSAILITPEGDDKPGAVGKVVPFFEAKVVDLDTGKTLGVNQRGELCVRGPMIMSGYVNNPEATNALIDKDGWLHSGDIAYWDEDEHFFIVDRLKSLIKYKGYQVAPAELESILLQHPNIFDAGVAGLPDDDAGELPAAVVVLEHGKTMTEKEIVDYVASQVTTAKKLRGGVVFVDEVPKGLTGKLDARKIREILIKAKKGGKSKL

On to `Cc1cc(C)n(CO)n1`, for which the Potency result in experiment [1], in experiment [2], in [3], in experiment [4], in experiment [5] and in [6] was “inactive” in each case. The Potency entry in experiment [7], in [8], in experiment [10], in experiment [12], in experiment [13] and in [14] was “inactive” throughout. In addition, the result in experiment [9] and in experiment [11] was inactive.
On to `CCOC(C)OCC`, for which the Potency result in experiment [1], in experiment [2], in experiment [3], in [4], in experiment [5] and in [7] was “inactive” each time. The Potency entry in experiment [8], in [12], in experiment [13] and in experiment [14] was “inactive” each time. Also, the outcome in experiment [9] and in experiment [11] was inactive.
As for `COc1cccc([C@H](O)C2CCN(CCc3ccc(F)cc3)CC2)c1OC`, the Potency result in [1], in [2], in [3], in experiment [4], in experiment [5] and in experiment [6] was “inactive” in each case. The Potency result in experiment [7], in experiment [8], in experiment [10] and in experiment [13] was “inactive” throughout. The molecule was classed as inactive in experiment [9] and in experiment [11].
As to `CNc1ccccc1`, the Potency result in [1], in experiment [2], in experiment [3], in experiment [4], in experiment [5] and in [15] was “inactive” each time. Moreover, the Potency entry in experiment [16], in experiment [7], in [10], in experiment [17], in experiment [12] and in experiment [13] was “inactive” in each case. In experiment [14], the Potency entry was “inactive”. In addition, the molecule was classed as inactive in experiment [9] and in experiment [11].
As to `O=C(O)c1c2ccccc2cc2ccccc12`, the Potency result in [1], in experiment [2], in experiment [3], in experiment [4], in [5] and in experiment [6] was “inactive” in each case. For the same molecule, the Potency entry in experiment [7], in experiment [10], in experiment [13] and in experiment [14] was “inactive” throughout. Besides, the molecule was classed as inactive in [11]. For the same molecule, in experiment [12], the Potency is 43.5 µM (active).
`OCCCO`: the Potency entry in [1], in experiment [2], in [3], in experiment [4], in experiment [5] and in experiment [6] was “inactive” each time. Also, the Potency result in experiment [7], in experiment [8], in experiment [12] and in experiment [13] was “inactive” throughout. Also, the call in [9] and in [11] was inactive.
Consider `N#Cc1ccc(CC(=O)c2cccc(C(F)(F)F)c2)cc1`, for which the Potency result in experiment [1], in [2], in [3], in [4], in experiment [5] and in [16] was “inactive” in each case. For the same molecule, the Potency entry in experiment [7], in [8], in [10], in experiment [13] and in experiment [14] was “inactive” throughout. Also, the activity change, positive = activation in [18] is -29.1%. Moreover, the call in experiment [11] was inactive.
As for `CC(Cc1ccccc1)(NC(=O)CN)c1ccccc1` (stereo not given), the Potency result in experiment [1], in [2], in experiment [3], in experiment [4], in [5] and in experiment [6] was “inactive” each time. The Potency entry in [7], in experiment [8], in experiment [10], in experiment [12] and in experiment [13] was “inactive” throughout. The outcome in experiment [9] and in [11] was inactive.
As to `OCCc1ccncc1`, the Potency result in [1], in experiment [2], in experiment [3], in experiment [4], in [5] and in experiment [15] was “inactive” in each case. The Potency result in experiment [16], in experiment [6], in [7], in experiment [8], in [10] and in experiment [17] was “inactive” in each case. Besides, the Potency result in experiment [12], in experiment [13] and in experiment [14] was “inactive” in each case. Also, in experiment [18], the activity change, positive = activation was 1.06%.
For `CCCC1CCOC(C)S1` (stereo not given), the Potency result in experiment [1], in experiment [2], in [3], in [4], in [5] and in experiment [6] was “inactive” in each case. Moreover, the Potency result in [7], in experiment [8], in experiment [10], in [12], in [13] and in experiment [14] was “inactive” throughout. Moreover, the result in experiment [9] and in experiment [11] was inactive.
On to `N#CCCCC(C#N)CCC#N` (stereo not given), for which the Potency result in experiment [1], in [2], in experiment [3], in [4], in experiment [5] and in experiment [15] was “inactive” in each case. In addition, the Potency entry in experiment [16], in experiment [6], in experiment [7], in experiment [8], in experiment [10] and in experiment [17] was “inactive” throughout. Also, the Potency entry in experiment [13] is “inactive”. Moreover, the outcome in experiment [9] and in [11] was inactive. The activity change, positive = activation in experiment [18] was 0.869%.
Take `COc1ccc(/C=C/S(=O)(=O)NC(=O)c2ccc(C)cc2Cl)cc1`: the Potency entry in experiment [1], in [3], in [4], in [5], in experiment [6] and in experiment [7] was “inactive” in each case. Also, the Potency result in experiment [8], in experiment [12] and in experiment [13] was “inactive” throughout. In addition, the Potency in [2] was 79.6 µM (active). Further, the molecule was called inactive in [9].
Regarding `Nc1ncnc2c1ncn2[C@@H]1O[C@H](CO)[C@@H](O)[C@H]1O`, the Potency entry in [1], in experiment [2], in [3], in [4], in [5] and in experiment [6] was “inactive” each time. The Potency entry in [7], in experiment [12], in experiment [13] and in [14] was “inactive” in each case. In addition, in [8], the Potency is 31 µM (active). For the same molecule, in experiment [11], the call was inactive.
For `CCCc1ccc(OC)cc1`, the Potency result in experiment [1], in [2], in experiment [3], in experiment [4], in [5] and in [6] was “inactive” each time. The Potency entry in [7], in experiment [8], in [12], in experiment [13] and in experiment [14] was “inactive” throughout. The call in [9] and in [11] was inactive.
